# Test results: PubChem BioAssay (EPA / NIEHS)
# Where “and” joins values, the source holds several entries; their conditions need not be identical. Equal entries are not always repeated. Inconclusive results are not listed. Calls of active or inactive are those of the source. The calls were made as follows: active = hit-call score of the fitted dose curve at least 0.9, where 1 is the maximum; inconclusive = response in the unintended direction; inactive = score below 0.9.
# Molecular target: Cellular tumor antigen p53 (Homo sapiens) (UniProt P04637)
# Sequence (P04637 whole entry, looked up): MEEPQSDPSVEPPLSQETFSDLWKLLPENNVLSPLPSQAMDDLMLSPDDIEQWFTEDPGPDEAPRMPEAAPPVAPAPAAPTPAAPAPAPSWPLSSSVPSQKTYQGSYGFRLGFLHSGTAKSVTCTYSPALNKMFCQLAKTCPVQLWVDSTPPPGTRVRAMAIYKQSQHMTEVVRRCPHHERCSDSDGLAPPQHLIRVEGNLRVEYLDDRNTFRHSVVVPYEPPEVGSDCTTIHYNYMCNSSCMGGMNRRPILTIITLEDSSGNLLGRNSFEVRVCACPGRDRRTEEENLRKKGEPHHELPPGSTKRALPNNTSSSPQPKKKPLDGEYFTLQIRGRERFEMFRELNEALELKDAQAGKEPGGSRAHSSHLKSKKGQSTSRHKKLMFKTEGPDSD
# Assay: TOX21_p53_BLA_p4_ratio: Tox21 HCT-116 p53 Agonism Beta-lactamase Assay, Ratio, Phase 4 (AID 2283601)
# Method in brief: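 HCT-116 p53 beta-lactamase reporter cells (4000/well) preincubated 5 h, then compound (217-fold dilution of DMSO stock) for 16 h at 37C. CCF4-AM substrate added 2 h at room temperature; 460/530 nm emission ratio fitted upward versus DMSO.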
SMILES,outcome,AC50
CC(=O)c1c(C)c([N+](=O)[O-])c(C(C)(C)C)c([N+](=O)[O-])c1C,inactive,
CCCCN(CCCC)C(=O)N(CCCC)CCCC,inactive,
CC(C)(CO)[C@@H](O)C(=O)NCCC(=O)O,inactive,
Clc1ccc(C(c2ccccc2Cl)C(Cl)Cl)cc1 (centres undefined),,82.4 µM (active) and 36.6 µM (active)
CC(C)Nc1nc(N)nc(Cl)n1,inactive,
CC(C)=CCCC(C)CCOC=O (centres undefined),inactive,
Nc1ccccc1[N+](=O)[O-],inactive,
CCCC(=O)OC(C)(C)Cc1ccccc1,inactive,
CS(=O)(=O)c1ccc(C2=C(c3ccccc3)C(=O)OC2)cc1,inactive,
CC(C=O)Cc1ccc(C(C)(C)C)cc1 (centres undefined),inactive,
CCC1(c2ccccc2)C(=O)NCNC1=O,inactive,
COc1ccc(N)c([N+](=O)[O-])c1,inactive,
c1ccc2cc(Nc3ccc(Nc4ccc5ccccc5c4)cc3)ccc2c1,inactive,
FC(F)(F)COCC(F)(F)F,inactive,
OCCCCC(O)CO (centres undefined),inactive,
CN1C(=O)c2ccccc2C1=O,inactive,
NCCNc1cccc2ccccc12,inactive,
Cc1ccc(N)c(S(=O)(=O)O)c1,inactive,
N#Cc1ccc(CC(=O)c2cccc(C(F)(F)F)c2)cc1,inactive,
CCCCCCCC(=O)OCCCCCC,inactive,

SMILES,outcome,AC50
C[C@H]1C[C@@H](O)CC(C)(C)C1,inactive,
C#CC(C)N(C)C(=O)Nc1ccc(Cl)cc1 (centres undefined),inactive,
CCOC(=O)C1OC1c1ccccc1 (centres undefined),inactive,
COc1ccc(CCC(C)=O)cc1,inactive,
CCOC(=O)C(C#N)=C(c1ccccc1)c1ccccc1,inactive,
CCCC(C)=O,inactive,
C=C(C#N)C(=O)OCC,inactive,
COC(=O)c1cccnc1,inactive,
CCCC(=O)c1ccccc1,inactive,
C[N+](C)(C)CCCCCC[N+](C)(C)C,inactive,
OCC#CCO,inactive,
CC(=O)C1(C)CC2=C(CCCC2(C)C)CC1C (centres undefined),inactive,
CC1C2CC(CC2C2CCCC(O)C2)C1(C)C (centres undefined),inactive,
CCCC(C)C(O)CC (centres undefined),inactive,
CC[N+](C)(CC)CC,inactive,
Cc1ccc(C)o1,inactive,
Brc1ccc(Br)c(Br)c1,inactive,
[Cl][Au]([Cl])[Cl],,37.8 µM (active)
O=C(O)CNc1ccccc1,inactive,
